Compound activity deposited in PubChem BioAssay by National Center for Advancing Translational Sciences (NCATS).
An excerpt weighted towards active compounds, which were near 11% of everything screened.
HP1b chromo inh – blocks HP1-beta chromodomain binding to methylated histone tails; Potency, µM (series often up to 114 µM), hits mostly inhibitors; actives 0.56% (n = 390,000); P83916; AID 540317; AlphaScreen HP1-beta / biotin-H3K9me3 peptide binding; also: nearly all actives have a fitted effect of over 70% in size
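AlphaScreen: HP1-beta (50 nM) preformed 30 min with biotin-H3(1-18)K9me3 peptide (50 nM) in PBS pH 7.4, 0.01% Tween-20. Compound added for 30 min at RT, then streptavidin donor/nickel chelate acceptor beads (10 ug/mL) for 30 min.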
PI5P4K alpha inh – inhibitors of human PI5P4K alpha; P48426; PI5P4Kalpha enzyme, ADP-Glo luminescence, 60 min; hits give low values; max response, %; actives 1.2% (n = 330,000); AID 652105; active = max response of -50% or lower; inconclusive = between -30% and -50%; inactive = -30% or higher; also: value at the top dose of about 77 µM
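qHTS, 1536-well: enzyme/substrate mix, compound by pin tool, 5 microM ATP final; RT 60 min; ADP-Glo reagents 1 (45 min) then 2 (30 min); luminescence.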
BAZ2B inh – blocks human BAZ2B. AlphaScreen BAZ2B-H3K14Ac peptide displacement. actives 4.4% (n = 360,000). Potency, µM (highest dose often 114 µM), hits mostly inhibitors. AID 504333. Q9UIF8; also: nearly all actives have a fitted effect of over 60% in size
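AlphaScreen luminescence quantifies BAZ2B engagement of H3K14Ac peptide; the protein and biotinylated peptide are both at 50 nM final, buffer PBS pH 7.4 with 0.01% Tween-20, all steps at room temperature.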
JMJD2A Tudor inh – blocks the human JMJD2A Tudor domain; O75164; AlphaScreen JMJD2A-Tudor / H3K4me3 peptide binding; Potency, µM (top dose mostly 114 µM), most hits filed as inhibitors; actives 4.4% (n = 390,000); AID 504339; also: nearly all actives have a fitted effect of over 50% in size
G9a block – blocks human histone lysine methyltransferase G9a | Q96KQ7 | Potency, µM (highest dose often 102 µM), usual class: inhibitors | G9a H3K9 monomethylation, AlphaScreen, 2 h | actives 8.8% (n = 350,000); also: nearly all actives have a fitted effect of over 75% in size
Target sequence (Q96KQ7 913-1193 limits assumed): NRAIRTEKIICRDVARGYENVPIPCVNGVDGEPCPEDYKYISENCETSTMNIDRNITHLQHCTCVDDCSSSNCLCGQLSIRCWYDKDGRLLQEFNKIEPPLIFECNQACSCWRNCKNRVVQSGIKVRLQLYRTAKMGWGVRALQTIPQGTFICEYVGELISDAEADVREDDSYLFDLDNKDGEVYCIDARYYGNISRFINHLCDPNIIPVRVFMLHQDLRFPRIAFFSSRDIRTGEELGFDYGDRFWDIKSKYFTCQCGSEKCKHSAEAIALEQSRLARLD
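Signal arises when biotinylated H3K9 peptide, once monomethylated, bridges streptavidin donor and antibody-captured acceptor beads. Enzyme at 20 nM was preincubated 15 min with test compounds; peptide 500 nM and SAM 20 uM then reacted for 2 h.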
L3MBTL1 inh – blocks human L3MBTL1; Q9Y468; AlphaScreen L3MBTL1–H3K9me1 peptide binding; Potency, µM (series often up to 57.1 µM), actives largely listed as inhibitors; actives 0.66% (n = 230,000); AID 485360; also: nearly all actives have a fitted effect of over 60% in size
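Displacement of a biotinylated histone H3(1-15) peptide monomethylated at Lys9 (75 nM) from L3MBTL1 (50 nM) was measured by AlphaScreen after a 30 min room-temperature compound incubation; cefsulodin titration served as intraplate control.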
12-hLO 8HQ R1 – blocks human 12-lipoxygenase product formation in cuvette. shares compounds with BAZ2B inh. purified 12-hLO, cuvette UV 234 nm product formation. Potency, µM, hits mostly inhibitors. actives 60% (n = 35). AID 2163;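 active = compounds that slowed 12-hLO product formation enough to yield a measured IC50 potency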
KDM4E inh – blocks human JMJD2E demethylase activity; shares compounds with BAZ2B inh; JMJD2E demethylase, FDH-coupled NADH fluorescence (FDH is formaldehyde dehydrogenase); Potency, µM (titrated, usually from 57 µM), hits mostly inhibitors; actives 89% (n = 130); AID 493212
Target sequence (B2RXH2 1-337 limits assumed): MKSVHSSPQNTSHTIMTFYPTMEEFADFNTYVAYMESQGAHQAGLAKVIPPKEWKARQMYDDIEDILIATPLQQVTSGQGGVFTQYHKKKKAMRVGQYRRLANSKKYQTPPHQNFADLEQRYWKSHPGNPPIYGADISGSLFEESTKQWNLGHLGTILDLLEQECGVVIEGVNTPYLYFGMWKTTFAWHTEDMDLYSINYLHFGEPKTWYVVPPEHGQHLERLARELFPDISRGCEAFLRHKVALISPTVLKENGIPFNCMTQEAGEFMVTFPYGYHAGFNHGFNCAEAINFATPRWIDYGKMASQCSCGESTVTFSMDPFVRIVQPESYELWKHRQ
ME-1 prolif – ME-1 cell growth inhibition. Potency, µM (series often up to 56.1 µM), hits mostly inhibitors. shares compounds with BAZ2B inh. actives 20% (n = 140). AID 504370. ME-1 cell proliferation, ATP luminescence, 48 h
Large screens that a line does not name were inactive (follow-up assays come after a bar, where shown). Unless noted, calls follow the shape of the dose curve; as a rule, active = well fitted curve in the direction sought with a large enough effect; inconclusive = small, poorly fitted or top-dose-only effect, or another doubt; inactive = no such curve, though single readings can be large; an effect the other way counts as inactive or inconclusive.

CCCC12CN3CC(CCC)(CN(C1)C3c1ccccc1)C2=O (centres undefined)	none (no result: PI5P4K alpha inh, L3MBTL1 inh)
FC(F)(F)c1cccc(-n2c(Cn3nnc4ccccc43)n[nH]c2=S)c1	none (no result: G9a block)
O=C1OCC2OC(O)C(O)C(O)C2OC(=O)c2cc(O)c(O)c(O)c2-c2c(O)c(O)c3oc(=O)c4c(c(O)c(O)c5oc(=O)c2c3c54)-c2c1cc(O)c(O)c2O (centres undefined)	BAZ2B inh 0.71µM, G9a block inconclusive (no result: HP1b chromo inh, PI5P4K alpha inh, JMJD2A Tudor inh, L3MBTL1 inh) | ME-1 prolif inconclusive
O=[N+]([O-])c1ccc(O)c(/C=N/NC2=NS(=O)(=O)c3ccccc32)c1	BAZ2B inh 1.8µM, JMJD2A Tudor inh 20µM, G9a block inconclusive, L3MBTL1 inh inconclusive | ME-1 prolif inconclusive
CCCCCCCCCCCCCCCCCCOC[C@H](COP(=O)([O-])OCC[N+](C)(C)C)OC	none (no result: HP1b chromo inh, PI5P4K alpha inh, BAZ2B inh, JMJD2A Tudor inh, L3MBTL1 inh) | ME-1 prolif inactive
CC1Sc2ccc(S(=O)(=O)CCC(=O)NCc3ccc(Cl)cc3)cc2NC1=O (centres undefined)	none (no result: G9a block, L3MBTL1 inh)
O=C(Cn1c(=O)n(Cc2ccco2)c(=O)c2oc3ccccc3c21)Nc1ccc(F)c(Cl)c1	none (no result: PI5P4K alpha inh, L3MBTL1 inh)
COc1cccc(NC(=O)Cn2nc(C)c3c(C)n(-c4ccccc4)nc3c2=O)c1	none (no result: PI5P4K alpha inh, L3MBTL1 inh)
CCCC(=O)c1cc(O)c(O)cc1O	none (no result: HP1b chromo inh, PI5P4K alpha inh, BAZ2B inh, JMJD2A Tudor inh, G9a block, L3MBTL1 inh) | ME-1 prolif inactive
Cc1cn2c(=O)cc(COC(=O)c3cccc(NC(=O)c4ccccc4C)c3)nc2s1	none (no result: PI5P4K alpha inh, L3MBTL1 inh)
COc1cccc(C(=O)Nc2cccc(C(=O)OCc3cc(=O)n4c5c(sc4n3)CCCC5)c2)c1	none (no result: PI5P4K alpha inh, L3MBTL1 inh)
CC1(C)N([O-])C2=C(CCCC2)[N+]1=O	BAZ2B inh inconclusive, G9a block inconclusive, L3MBTL1 inh inconclusive | ME-1 prolif inactive
CN=c1scc(-c2ccccc2F)n1/N=C/c1ccc(O)c(O)c1O	HP1b chromo inh 28µM, PI5P4K alpha inh -54, BAZ2B inh 7.9µM, JMJD2A Tudor inh 32µM, G9a block 13µM, L3MBTL1 inh 3.5µM | ME-1 prolif 4.5µM
Clc1ccc(Cl)c(OCCN2CCOCC2)c1	none
CCc1cccc(C)c1NC(=O)CN1C(=O)c2ccccc2Sc2ncccc21	none (no result: PI5P4K alpha inh, L3MBTL1 inh)
CCn1c(O)c(N=NC(=O)CNC(=O)c2ccco2)c2ccccc21	none
CCCC(=O)NC(c1cccs1)c1cc([N+](=O)[O-])c2cccnc2c1O (centres undefined)	PI5P4K alpha inh inconclusive, BAZ2B inh 7.9µM, JMJD2A Tudor inh 14µM, G9a block inconclusive, L3MBTL1 inh inconclusive | ME-1 prolif inconclusive
CCC(=O)NC(c1cccs1)c1cc(Br)c2cccnc2c1O (centres undefined)	BAZ2B inh 71µM (no result: HP1b chromo inh, PI5P4K alpha inh, JMJD2A Tudor inh) | 12-hLO 8HQ R1 14µM | KDM4E inh 20µM
CC1=NN(c2ccccc2)C(=O)/C1=C/C=C/c1ccc(N(C)C)cc1	HP1b chromo inh 2.5µM, BAZ2B inh 2µM, JMJD2A Tudor inh 2.5µM, G9a block 2µM, L3MBTL1 inh inconclusive | ME-1 prolif inconclusive
Nc1cccc(N)c1	none (no result: HP1b chromo inh, PI5P4K alpha inh, BAZ2B inh, JMJD2A Tudor inh, G9a block, L3MBTL1 inh) | ME-1 prolif inactive
Cc1cccc(N2CCN(Cc3oc(CO)cc(=O)c3O)CC2)c1C	JMJD2A Tudor inh inconclusive (no result: L3MBTL1 inh)
CC(=O)NC(C)c1cc(F)c2cccnc2c1O (centres undefined)	BAZ2B inh 22µM, JMJD2A Tudor inh 79µM, G9a block inconclusive, L3MBTL1 inh inconclusive (no result: PI5P4K alpha inh) | 12-hLO 8HQ R1 inactive | KDM4E inh 23µM
COc1ccc(CCNCc2c(C(=O)O)c(C)n(Cc3ccccc3C)c2C)c(OC)c1	none (no result: PI5P4K alpha inh, L3MBTL1 inh)
Oc1csc(Cc2nc(-c3ccc(-c4ccccc4)cc3)cs2)n1	none
Cc1cc(C)cc(NC(=O)c2cc(CN3CCCC3)on2)c1	none (no result: PI5P4K alpha inh, L3MBTL1 inh)
CC(=O)c1cc(-c2ccccc2)n(CC(=O)Nc2ccc(C)cc2C)c1C	none (no result: PI5P4K alpha inh, L3MBTL1 inh)
NC(=O)N(CCC(=O)O)c1ccccc1	BAZ2B inh 50µM, G9a block inconclusive | ME-1 prolif inactive
CC(=O)NC(c1cc(F)c2cccnc2c1O)C(C)C (centres undefined)	BAZ2B inh 79µM (no result: HP1b chromo inh, PI5P4K alpha inh, JMJD2A Tudor inh) | 12-hLO 8HQ R1 inactive | KDM4E inh 20µM
COc1cccc(N2CC(NC(=O)c3ccc4c(c3)OCO4)CC2=O)c1 (centres undefined)	none (no result: PI5P4K alpha inh, L3MBTL1 inh)
CC(=O)NC(c1cc(Cl)c2cccnc2c1O)C1CC1 (centres undefined)	BAZ2B inh 32µM, JMJD2A Tudor inh inconclusive (no result: PI5P4K alpha inh) | 12-hLO 8HQ R1 3µM | KDM4E inh 18µM
Cc1nc2ccc(NC(=S)N3CCOCC3)cc2nc1C	G9a block 45µM | ME-1 prolif inactive
CC(C)=CC[C@@H](O)C1=CC(=O)c2c(O)ccc(O)c2C1=O	G9a block 6.3µM (no result: HP1b chromo inh, PI5P4K alpha inh, BAZ2B inh, JMJD2A Tudor inh, L3MBTL1 inh) | ME-1 prolif 1.1µM
CC(=O)NC(c1cc(Cl)c2cccnc2c1O)C(C)C (centres undefined)	BAZ2B inh 79µM, JMJD2A Tudor inh inconclusive (no result: PI5P4K alpha inh) | 12-hLO 8HQ R1 2.6µM | KDM4E inh 23µM
CC1CCCC(C)N1CCCNC(=O)c1nn(C)c2c1CSc1ccccc1-2 (centres undefined)	none (no result: L3MBTL1 inh)
